Measurements taken from PubChem BioAssay (NCI).
Compounds without any hit were thinned out: in the full panel of roughly 79,000, 15% have a hit. Calls of active or inactive are those of the source. Cut-off read from the data, not from the text of the source: active = growth inhibition above about 70%; inactive = the rest.

Tests used:
[1] = NCI Yeast Anticancer Drug Screen. Data for the rad52 strain (AID 147);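 note: 0% = growth of vehicle-treated control cultures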; conditions: S. cerevisiae rad52 mutant growth inhibition, active compounds read high
Outline: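 Measured: yeast growth inhibition. System: strain with a defined DNA damage repair alteration. Reference: vehicle-treated control cultures.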

[2] = NCI Yeast Anticancer Drug Screen. Data for the wt1 strain (AID 149);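 note: 0% = growth of vehicle-treated wt1 cultures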; conditions: S. cerevisiae wt1 strain (SPY 50644) growth inhibition, active compounds read high
Outline: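 Vehicle-normalised growth inhibition; strain wt1; compound exposure.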

[3] = NCI Yeast Anticancer Drug Screen. Data for the rad50EPP+ strain (AID 151);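 note: 0% = growth of vehicle-treated control cultures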; conditions: S. cerevisiae rad50 mutant strain, active compounds read high
Outline: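 One strain with a rad50 alteration (rad50EPP+) was compound-treated, its growth then compared to that of vehicle controls.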

[4] = NCI Yeast Anticancer Drug Screen. Data for the mgt1 strain (AID 153); conditions: S. cerevisiae mgt1 mutant growth inhibition, active compounds read high
Outline: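 After exposure of the mgt1 yeast mutant to compound, growth was measured and reported as inhibition compared with vehicle controls.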

[5] = NCI Yeast Anticancer Drug Screen. Data for the rad50 strain (AID 155);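 note: 0% = growth of vehicle-only cultures of the same strain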; conditions: S. cerevisiae rad50 strain growth inhibition, active compounds read high
Outline: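 A DNA repair-deficient yeast mutant serves as the test organism; compound-induced growth inhibition is calculated against vehicle-treated cells.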

[6] = NCI Yeast Anticancer Drug Screen. Data for the mec2-1 strain (AID 157); conditions: S. cerevisiae mec2-1 strain, active compounds read high
Outline: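 Test agents were screened against the mec2-1 yeast strain, with defined DNA repair or cell cycle alteration. Growth was scored as inhibition against vehicle-only controls.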

[7] = NCI Yeast Anticancer Drug Screen. Data for the rad14 strain (AID 159);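 note: 0% = growth of vehicle-treated control cultures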; conditions: S. cerevisiae rad14 strain growth inhibition, active compounds read high
Outline: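 Vehicle-treated cultures served as the baseline for growth inhibition of a DNA repair-mutant yeast strain exposed to each compound.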

[8] = NCI Yeast Anticancer Drug Screen. Data for the sgs1 mgt1 strain (AID 161);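 note: 0% = growth of cultures given vehicle only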; conditions: S. cerevisiae sgs1 mgt1 strain, active compounds read high
Outline: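 Genetically altered yeast, compound exposure, growth inhibition relative to vehicle.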

[9] = NCI Yeast Anticancer Drug Screen. Data for the CLN2oe strain (AID 163);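 note: 0% = growth of vehicle-only control cultures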; conditions: S. cerevisiae CLN2oe strain, active compounds read high
Outline: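 Here, growth inhibition in a cell-cycle-altered yeast strain after compound exposure was quantified against vehicle control growth.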

[10] = NCI Yeast Anticancer Drug Screen. Data for the cln2 rad14 strain (AID 165);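 note: 0% = growth equal to vehicle treated cultures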; conditions: S. cerevisiae cln2 rad14 strain, active compounds read high
Outline: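 Growth of compound-exposed yeast (cln2 rad14 genotype) measured and expressed as inhibition relative to vehicle.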

[11] = NCI Yeast Anticancer Drug Screen. Data for the bub3 strain (AID 167); conditions: S. cerevisiae bub3 mutant strain, active compounds read high
Outline: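 Inhibition values come from growth of compound-treated mutant yeast normalised to vehicle-treated controls.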

[12] = NCI Yeast Anticancer Drug Screen. Data for the wt2 strain (AID 169);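 note: 0% = growth of vehicle-treated yeast cultures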; conditions: S. cerevisiae wt2 strain growth inhibition, active compounds read high
Outline: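 Genetically defined yeast strains from a DNA-repair/cell-cycle panel were used. Compound-exposed yeast growth was measured, and the inhibition was calculated relative to vehicle treatment.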

[13] = NCI Yeast Anticancer Drug Screen. Data for the mlh1 strain (AID 171);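 note: 0% = growth of vehicle-treated control cultures of the same strain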; conditions: S. cerevisiae mlh1 strain growth inhibition, active compounds read high
Outline: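 Here the genetically defined yeast mutant is grown with each compound, and the extent to which its growth falls below that of vehicle-exposed cells is reported.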

[14] = NCI Yeast Anticancer Drug Screen. Data for the mlh1 rad18 strain (AID 175); conditions: S. cerevisiae mlh1 rad18 strain growth inhibition, active compounds read high
Outline: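 In this whole-cell yeast screen, a strain with altered DNA damage repair is challenged with compound, and its growth is measured against matched vehicle-treated controls.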

[15] = NCI Yeast Anticancer Drug Screen. Data for the rad18 strain (AID 177); conditions: S. cerevisiae rad18 mutant growth inhibition, active compounds read high
Outline: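 Screen uses a yeast strain with a defined lesion in DNA damage repair; compound effect is read as loss of growth compared to untreated vehicle cultures.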

[16] = NCI Yeast Anticancer Drug Screen. Data for the sgs1 strain (AID 173);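 note: 0% = growth of vehicle-only control cultures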; conditions: S. cerevisiae sgs1 mutant, active compounds read high
Outline: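 Relative growth inhibition, referenced to vehicle, was determined in a yeast strain with a defined alteration affecting DNA damage repair or cell cycle control after compound exposure.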

[17] = at 5.0 µM (retest, dose inferred, filed as 0.5)
[18] = at 50.0 µM (retest, dose inferred, filed as 5.0)

Measured: growth inhibition

Cc1ccc([N+]2=NC(c3ccccc3)=NN(c3ccccc3)C2)cc1
active: [1]; at 33.0 µM 90% | [1]; at 100.0 µM 96% | [2]; at 100.0 µM 96% | [4]; at 33.0 µM 89% | [4]; at 100.0 µM 97% | [5]; at 33.0 µM 84% | [5]; at 50.0 µM 97% | [5]; at 100.0 µM 95% | [6]; at 50.0 µM 91.8% | [6]; at 100.0 µM 96% | [7]; at 100.0 µM 96% | [8]; at 50.0 µM 95.3% | [9]; at 100.0 µM 96% | [10]; at 50.0 µM 95.8% | [11]; at 33.0 µM 94% | [11]; [18] 98% | [11]; at 50.0 µM 97.2% | [11]; at 100.0 µM 96% | [12]; at 33.0 µM 83% | [12]; at 100.0 µM 97% | [13]; at 33.0 µM 78% | [13]; at 100.0 µM 97% | [14]; at 50.0 µM 97.2% | [15]; at 33.0 µM 90% | [15]; at 100.0 µM 96%
inactive: [1]; at 1.2 µM 9% | [1]; at 3.7 µM 15% | [1]; at 11.0 µM 19% | [2]; at 1.2 µM 1% | [2]; at 3.7 µM 5% | [2]; at 11.0 µM 8% | [2]; at 33.0 µM 27% | [3]; at 1.2 µM 5% | [3]; at 3.7 µM 15% | [3]; at 11.0 µM 35% | [3]; at 33.0 µM 45% | [3]; at 100.0 µM 45% | [4]; at 1.2 µM 7% | [4]; at 3.7 µM 9% | [4]; at 11.0 µM 9% | [5]; at 1.2 µM 6% | [5]; at 3.7 µM 0% | [5]; [17] 15% | [5]; at 11.0 µM 2% | [5]; [18] 41% | [6]; at 1.2 µM -1% | [6]; at 3.7 µM -3% | [6]; [17] 2% | [6]; at 11.0 µM 1% | [6]; at 33.0 µM 65% | [6]; [18] 16% | [7]; at 1.2 µM 5% | [7]; at 3.7 µM 5% | [7]; at 11.0 µM 18% | [7]; at 33.0 µM 44% | [8]; [17] 10% | [8]; [18] 12% | [9]; at 1.2 µM 2% | [9]; at 3.7 µM -1% | [9]; at 11.0 µM 2% | [9]; at 33.0 µM 46% | [10]; [17] 11% | [10]; [18] 69% | [11]; at 1.2 µM 0% | [11]; at 3.7 µM -1% | [11]; [17] -2% | [11]; at 11.0 µM 12% | [12]; at 1.2 µM 0% | [12]; at 3.7 µM 4% | [12]; at 11.0 µM 7% | [13]; at 1.2 µM 1% | [13]; at 3.7 µM 4% | [13]; at 11.0 µM 7% | [14]; [17] 3% | [14]; [18] 45% | [15]; at 1.2 µM 2% | [15]; at 3.7 µM 11% | [15]; at 11.0 µM 11%

CCCCCCCCCCCCCCCCOP(=O)(O)OCC(N)C(=O)O (stereo unspecified)
active: [1]; at 33.0 µM 98% | [1]; at 100.0 µM 98% | [2]; at 33.0 µM 98% | [2]; at 100.0 µM 97% | [3]; at 11.0 µM 80% | [3]; at 33.0 µM 98% | [3]; at 100.0 µM 98% | [4]; at 33.0 µM 97% | [4]; at 100.0 µM 97% | [5]; at 33.0 µM 97% | [5]; [18] 98% | [5]; at 50.0 µM 98.4% | [5]; at 100.0 µM 97% | [6]; at 33.0 µM 98% | [6]; [18] 99% | [6]; at 50.0 µM 98.2% | [6]; at 100.0 µM 97% | [7]; at 33.0 µM 98% | [7]; at 100.0 µM 97% | [8]; [18] 99% | [8]; at 50.0 µM 98.8% | [9]; at 33.0 µM 94% | [9]; at 100.0 µM 97% | [10]; [18] 99% | [10]; at 50.0 µM 98% | [11]; at 33.0 µM 98% | [11]; [18] 99% | [11]; at 50.0 µM 98.8% | [11]; at 100.0 µM 98% | [13]; at 33.0 µM 97% | [13]; at 100.0 µM 97% | [16]; at 33.0 µM 98% | [16]; at 100.0 µM 98% | [14]; [18] 99% | [14]; at 50.0 µM 98.2% | [15]; at 33.0 µM 97% | [15]; at 100.0 µM 97%
inactive: [1]; at 1.2 µM -2% | [1]; at 3.7 µM 5% | [1]; at 11.0 µM 54% | [2]; at 1.2 µM -19% | [2]; at 3.7 µM -22% | [2]; at 11.0 µM 39% | [3]; at 1.2 µM -17% | [3]; at 3.7 µM -4% | [4]; at 1.2 µM -1% | [4]; at 3.7 µM 5% | [4]; at 11.0 µM 52% | [5]; at 1.2 µM -20% | [5]; at 3.7 µM -6% | [5]; [17] -25% | [5]; at 11.0 µM 42% | [6]; at 1.2 µM 6% | [6]; at 3.7 µM 3% | [6]; [17] 12% | [6]; at 11.0 µM 50% | [7]; at 1.2 µM 4% | [7]; at 3.7 µM -4% | [7]; at 11.0 µM 59% | [8]; [17] -13% | [9]; at 1.2 µM 6% | [9]; at 3.7 µM -10% | [9]; at 11.0 µM -3% | [10]; [17] 6% | [11]; at 1.2 µM -13% | [11]; at 3.7 µM -29% | [11]; [17] -14% | [11]; at 11.0 µM 34% | [12]; at 1.2 µM -17% | [12]; at 3.7 µM -22% | [12]; at 11.0 µM -22% | [12]; at 33.0 µM -22% | [12]; at 100.0 µM 48% | [13]; at 1.2 µM -23% | [13]; at 3.7 µM -11% | [13]; at 11.0 µM 53% | [16]; at 1.2 µM 14% | [16]; at 3.7 µM 1% | [16]; at 11.0 µM 51% | [14]; [17] -26% | [15]; at 1.2 µM -25% | [15]; at 3.7 µM -11% | [15]; at 11.0 µM 40%
